# Screening data: PubChem BioAssay, NMMLSC
# CIT2 TOR yeast: yeast TOR pathway CIT2-GFP modulation; S. cerevisiae CIT2-GFP strain, flow cytometry, 3 h; 100 means same as DMSO wells; GFP response vs DMSO, % at 10 µM; 0.065% of 320,000 active;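 active = GFP response relative to DMSO above a set limit, near the screen mean plus 3 SD, cut at about 150% in these data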;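 also: ratio of well median GFP fluorescence to mean of DMSO wells on the plate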
# MEP2 TOR yeast: modulators of TOR pathway MEP2-GFP in S. cerevisiae. 0.51% of 330,000 active. GFP response vs DMSO, % at 10 µM. S. cerevisiae MEP2-GFP strain, flow cytometry GFP, 3 h; 100% = DMSO control level;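 active = GFP response versus DMSO above a set limit, roughly screen mean plus 3 SD, cut at about 180% in these data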;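 also: median GFP fluorescence of the barcode-gated MEP2-GFP cells per well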
# LAP4 TOR yeast: alters LAP4-GFP fluorescence in TOR pathway yeast screen. 0.34% of 320,000 active. GFP response vs DMSO, % at 10 µM. AID 2023. S. cerevisiae LAP4-GFP multiplex, flow cytometry GFP, 3 h; median GFP as percent of DMSO wells;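 active = GFP response vs DMSO above a set limit, about the screen mean plus 3 SD, cut at about 150% in these data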
# RPL19A TOR yeast: modulators of TOR pathway RPL19A-GFP in S. cerevisiae; S. cerevisiae RPL19A-GFP strain, flow cytometry, 3 h; active compounds read low; percent response vs DMSO, % at 10 µM; 0.3% of 330,000 active;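 active = percent response vs DMSO below 50%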;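 also: median channel GFP fluorescence of the barcoded RPL19A-GFP strain; ratio of sample median GFP to plate DMSO average so 100% = DMSO; lower means less RPL19A-GFP as with rapamycin TOR inhibition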
# AGP1-GFP MLPCN: yeast TOR pathway AGP1-GFP modulation; S. cerevisiae AGP1-GFP multiplex flow cytometry, 3 h; GFP as percent of DMSO wells; GFP response vs DMSO, % at 10 µM; 0.02% of 320,000 active;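 active = GFP response relative to DMSO above a set limit, near screen average plus 3 SD, cut at about 150% in these data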;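 also: median GFP channel fluorescence of the gated AGP1 strain per well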
# LAP4-GFP pick2: second confirmation of modulators of TOR reporter LAP4-GFP in yeast. GFP response vs DMSO, % at 10 µM. shares compounds with LAP4 TOR yeast. S. cerevisiae LAP4-GFP strain, flow cytometry GFP, 3 h. 20% of 590 active;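 active = GFP signal as percent of the solvent control above about 150%, meaning raised reporter expression, limit read from the data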;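 also: ratio of well median GFP fluorescence to plate DMSO mean so 100% = DMSO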
# MEP2 cherry2: reconfirmed MEP2-GFP TOR pathway modulator in yeast; shares compounds with LAP4 TOR yeast; S. cerevisiae MEP2-GFP strain, flow cytometry GFP, 3 h; GFP response vs DMSO, % at 10 µM; 10% of 590 active; AID 2622;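 active = GFP signal above 150% of the solvent control wells, that is a rise of more than half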;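 also: median channel GFP fluorescence of all gated yeast cells per well; ratio of median GFP to plate DMSO average so 100% = DMSO level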
# RPL19A-GFP pick2: yeast RPL19A-GFP TOR reporter modulation, second cherry pick; GFP response vs DMSO, % at 10 µM; 3% of 590 active; S. cerevisiae RPL19A-GFP strain, flow cytometry GFP, 3 h; active compounds read low; 100% means same as DMSO wells; shares compounds with LAP4 TOR yeast;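 active = under 65% GFP response relative to DMSO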;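 also: median GFP channel fluorescence per well over the all cells gate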
# CIT2-GFP pick2: reconfirmed modulator of CIT2-GFP TOR reporter in yeast. S. cerevisiae CIT2-GFP strain, flow cytometry GFP, 3 h; DMSO control wells read 100%. 8% of 590 active. shares compounds with LAP4 TOR yeast. GFP response vs DMSO, % at 10 µM;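 active = GFP response vs DMSO above about 150%, limit read from the data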;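 also: median green fluorescence per well over all gated yeast cells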
# AGP1 GFP CP2: second confirmation of modulators of TOR reporter AGP1-GFP in yeast; 590 tested, under 10 active; percent response vs DMSO, % at 10 µM; S. cerevisiae AGP1-GFP strain, flow cytometry GFP, 3 h; AID 2643; shares compounds with LAP4 TOR yeast;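 active = over 150 percent of DMSO response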;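 also: median GFP channel fluorescence over all cells without mother daughter split; sample median GFP divided by mean DMSO control so 100% equals DMSO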
# s288c autofluor: compound is autofluorescent in yeast s288c cells; S. cerevisiae s288c, 520 nm autofluorescence, flow cytometry, 3 h; active compounds read high; zero means same as solvent-only cells; shares compounds with LAP4 TOR yeast; fluorescence change (kMESF span) at 33 µM; AID 2757; 610 tested, under 10 active;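 active = fluorescence span over the dose series, or activity score, above about 33, limit read from the data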
# Yeast autofl DR: TOR screen hit shows autofluorescence in yeast s288c; S. cerevisiae s288c parental, compound autofluorescence, flow cytometry, 3 h; shares compounds with LAP4 TOR yeast; AID 488829; 110 tested, under 10 active; fluorescence change (span) at 33 µM;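 active = fluorescence change span, or the activity score built from it, above 25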
# TORC1 bypass gr: stops wildtype yeast growth while TORC1 bypass cells still grow. shares compounds with LAP4 TOR yeast. S. cerevisiae BY4741 spot growth rating, 48-72 h; active compounds read low. growth rating (0-3) at 30 µM. 120 tested, under 10 active;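 active = growth rating at most 1 for wild type yeast while the TORC1 bypass strain still grows fully, rated 3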
# Active calls of the source: *; nt = not tested or not shown; + = active, no number. The list is not random: actives were taken first. Their share in the collection is about 0.89%.
SMILES,CIT2 TOR yeast,MEP2 TOR yeast,LAP4 TOR yeast,RPL19A TOR yeast,AGP1-GFP MLPCN,LAP4-GFP pick2,MEP2 cherry2,RPL19A-GFP pick2,CIT2-GFP pick2,AGP1 GFP CP2,s288c autofluor,others
Cc1ccc(S(=O)(=O)/C(C#N)=C/c2c(Oc3ccc(Cl)cc3)nc3c(C)cccn3c2=O)cc1,104,384*,81,52,21,102,101,101,95,100,nt,
CC1=CC(c2ccc(Cl)cc2)n2nc(NC(=O)CCC(=O)O)nc2N1 (stereo unspecified),98,99,103,98,100,nt,nt,nt,nt,nt,nt,
NS(=O)(=O)c1ccc(CCNC(=O)C(=O)c2cn(CC(=O)N3CCOCC3)c3ccccc23)cc1,171*,113,104,99,109,103,102,99,106,99,nt,
Cc1ccc(S(=O)(=O)N2CC(C(=O)O)=CC[C@H]2c2ccc(Cl)cc2)cc1,89,89,159*,97,83,111,93,97,97,95,-0.31,
COc1cccc2oc3cc(C#CC4(O)CCCCC4)ccc3c(=O)c12,64,94,127,94,81,nt,nt,nt,nt,nt,nt,
CCC1CCCCN1C(=O)CCNS(=O)(=O)c1ccc2c(c1)oc(=O)n2C (stereo unspecified),100,107,95,102,96,nt,nt,nt,nt,nt,nt,
Cc1ccc(S(=O)(=O)ON2C(=O)c3ccccc3C2=O)c(C)c1,70,99,122,61,57,132,168*,71,122,87,1.3,
CCOC(=O)CS(=O)(=O)c1nc(-c2ccccc2)cc(C(F)(F)F)n1,84,131,180*,88,115,nt,nt,nt,nt,nt,0.41,Yeast autofl DR=0.16;TORC1 bypass gr=3
CCCc1cc(N2CCN(c3ccccn3)CC2)n2nc(C)c(-c3ccccc3)c2n1,101,103,103,101,101,nt,nt,nt,nt,nt,0,
CCOC(=O)Cn1nc(-c2ccc(Cl)cc2)ccc1=O,94,99,98,96,nt,nt,nt,nt,nt,nt,nt,
CN(CC(=O)Nc1ccc(F)c(F)c1F)C(=O)C1=NN(c2ccccc2)C(=O)CC1,88,97,93,91,89,nt,nt,nt,nt,nt,nt,
COc1ccc(-c2cc(=O)c3c(OC)c(OC)c(OC)c(OC)c3o2)cc1OC,84,93,234*,75,91,101,101,100,102,97,nt,
CN(C)C1(CNC(=O)C2CCN(S(=O)(=O)c3cc(Cl)ccc3Cl)CC2)CCCCC1,98,96,98,100,95,nt,nt,nt,nt,nt,nt,
CCN1CCN(C(=O)C2CCC(=O)N(CCCN3CCCC3=O)C2)CC1 (stereo unspecified),111,111,116,113,114,nt,nt,nt,nt,nt,nt,
O=c1c2c([N+](=O)[O-])cc([N+](=O)[O-])cc2sn1-c1ccc(Br)cc1,37,78,62,32*,12,107,96,94,103,99,nt,
CCOC(=O)c1c(C)[nH]c(C)c1S(=O)(=O)N(C)CC(=O)NCc1cccc(Br)c1,88,877*,114,60,27,98,102,101,103,101,nt,
O=C(O)c1ccc(Oc2c(C(F)(F)F)oc3cc(O)ccc3c2=O)cc1,90,164,92,56,57,104,103,97,99,98,nt,
O=C(COC(=O)/C=C/c1ccccc1)NCCc1ccc(F)cc1,85,94,104,96,100,nt,nt,nt,nt,nt,nt,
O=C(c1ccc2c(=O)n3c(nc2c1)CCCCC3)N1CCN(c2ccc([N+](=O)[O-])cc2)CC1,104,103,96,97,99,nt,nt,nt,nt,nt,nt,
COc1cccc(NC(=O)COc2coc(CN3CCc4ccccc4C3)cc2=O)c1,103,99,102,98,105,nt,nt,nt,nt,nt,nt,
O=C(c1ccc2c3c(cccc13)CC2)C1CCCN(C(=O)c2ccc[n+]([O-])c2)C1 (stereo unspecified),97,101,106,95,101,nt,nt,nt,nt,nt,nt,
CCCOc1ccc(C(=O)NNC(=S)NC(=O)c2ccccc2)cc1,100,94,152*,108,113,nt,nt,nt,nt,nt,1,
Nc1nc(NCC2CCCO2)nc(Nc2cccc(F)c2)c1[N+](=O)[O-] (stereo unspecified),98,94,114,98,96,nt,nt,nt,nt,nt,nt,Yeast autofl DR=0.06;TORC1 bypass gr=3
Cc1ccc(-n2nc(C(=O)NN)c(C)c(C#N)c2=O)cc1Cl,123,+,102,90,59,101,98,97,108,102,nt,
CCOC(=O)Cn1c(CN2CCOCC2)nc2c1c(=O)n(C)c(=O)n2C,101,95,222*,69,106,108,119,101,115,99,nt,
SMILES,CIT2 TOR yeast,MEP2 TOR yeast,LAP4 TOR yeast,RPL19A TOR yeast,AGP1-GFP MLPCN,LAP4-GFP pick2,MEP2 cherry2,RPL19A-GFP pick2,CIT2-GFP pick2,AGP1 GFP CP2,s288c autofluor,others
O=C(/C=C/c1cccc(Cl)c1)c1nc2ccccc2[nH]1,69,84,228*,79,76,235*,148,77,142,83,2.7,
CCOC(=O)c1c(N)nc(NC)nc1Nc1cccc(F)c1,nt,nt,nt,nt,nt,nt,nt,nt,nt,nt,nt,TORC1 bypass gr=3
Cc1ccccc1[C@@]1(C)ON(c2ccccc2C(F)(F)F)C1=O,91,83,100,88,84,125,106,104,113,101,-0.2,
COc1cc(C)nc(NCc2ccccc2)n1,nt,97,89,97,104,nt,nt,nt,nt,nt,nt,
O=C1N(c2ccccc2C(F)(F)F)O[C@]1(c1ccccc1)C1CCCCC1,99,89,85,95,71,107,102,105,115,107,-0.1,
CCN(CC)c1ccc(NC(=S)NCC2CCCO2)cc1 (stereo unspecified),108,111,112,109,109,nt,nt,nt,nt,nt,nt,
Cc1cccc(C)c1OCc1cc(C(=O)N2CCN(c3ccc(F)cc3)CC2)no1,109,105,94,105,103,nt,nt,nt,nt,nt,nt,
Nc1nc(NCCN2CCOCC2)nc(Nc2cccc(F)c2)c1[N+](=O)[O-],nt,nt,nt,nt,nt,nt,nt,nt,nt,nt,nt,Yeast autofl DR=0.31;TORC1 bypass gr=3
